Screening results (PubChem BioAssay)
Her2 expr inh – inhibitors of Her2 protein expression, primary screen, SKBR-3 cells, AlphaScreen, 66K library | Receptor tyrosine-protein kinase erbB-2 (Homo sapiens), P04626 | SKBR-3 HER2 protein level, 18-24 h; hits give low values | HER2 level % of control, % at 10 µM | actives 0.69% (n = 65,000);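 active = HER2 level under 5% of the carrier-only control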;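 note: lower value means stronger loss of Her2 protein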
M1 agonist – M1 muscarinic receptor agonists, primary screen, CHO-M1 cells, Fluo-4 calcium, agonist mode. Fluo-4 calcium fluorescence; hits give high values. B-score at 10 µM. Muscarinic acetylcholine receptor M1. actives 3% (n = 64,000);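 active = fluorescence rise, raw or as B-score row- and column-corrected plate score, outside the 99.7% band of its plate's samples, either direction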
Cav3 T inh – Cav3.2 calcium influx blockers – cell-based, Fluo-4 calcium fluorescence, FDSS, MLSMR library, primary screen; Voltage-dependent T-type calcium channel subunit alpha-1H (Homo sapiens), O95180; Cav3.2-expressing cells; hits give low values; actives 4% (n = 100,000); B-score at 10 µM;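 active = single-dose well whose peak fluorescence ratio is a statistical outlier from its plate by either plate-standardised score or position-corrected B-score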
PLAP act – PLAP enzyme activators, biochemical, luminescence, HTS | actives 1.2% (n = 96,000) | activation fold at 20 µM | Alkaline phosphatase, placental type (Homo sapiens), P05187 | purified PLAP enzyme, luminescent substrate read-out; hits give high values | AID 696, 2007; in the data active = activation fold above about 2
M1 antag – antagonists of rat M1 muscarinic receptor. actives 3.4% (n = 64,000). CHO-M1 cells, Fluo-4 calcium, ACh EC80 antagonist mode; hits give low values. Muscarinic acetylcholine receptor M1 (Rattus norvegicus), P08482. B-score at 10 µM;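 active = calcium fluorescence response, raw or row-and-column corrected B-score, differing from the plate sample mean either way at a set confidence level, mostly lower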
Hits are given with their value; - = inactive; . = not tested or not shown. The list is not random: actives were taken first. Their share in the collection is about 7.9%.

SMILES | Her2 expr inh | M1 agonist | Cav3 T inh | PLAP act | M1 antag
Cc1c2cnn(CC(=O)N3CCC4(CC3)OCCO4)c(=O)c2c(C)n1Cc1ccccc1 | - | - | - | - | -
CCOC(=O)c1ccc(NC(=O)c2c(O)[nH]c(=O)[nH]c2=O)cc1 | - | 86 | . | - | -
CC(C)(C)n1c(O)c(C=Nc2ccc3c(c2)CCC3)c(=O)[nH]c1=O | - | - | - | - | -
Nc1c(C(=O)NC2CCCC2)c2nc3ccccc3nc2n1CC1CCCO1 (stereo not drawn) | -28 | - | -6.4 | - | -
COC(=O)C1=CO[C@H](C)[C@H]2CN3CC[C@@]4(C(=O)Nc5ccccc54)[C@@H]3C[C@H]12 | . | . | - | . | .
CC(C)CC12CN3CCN(CC(C3)C1O)C2 (stereo not drawn) | - | - | - | - | 1.4
Cc1cc(C)n(CCOC(=O)C2C(C=C(Cl)Cl)C2(C)C)n1 (stereo not drawn) | - | - | -6.6 | - | -
CCCC/C(=N\O)c1c[nH]c2ccccc12 | . | . | - | - | .
CCCCn1c(O)c(C=NC2CCCCC2N)c(=O)[nH]c1=O (stereo not drawn) | - | - | - | - | -
CNc1ccc2oc(C[C@H]3O[C@@]4(CC[C@H]3C)O[C@H]([C@H](C)C(=O)c3ccc[nH]3)[C@H](C)C[C@H]4C)nc2c1C(=O)O | . | . | 4.4 | . | .
Cc1ccc(-n2c(O)c(C=NC3CCCCC3N)c(=O)[nH]c2=O)cc1C (stereo not drawn) | - | - | - | 2.2 | -
CCN(c1ccc(C(O)(C(=O)OC)C(F)(F)F)cc1)S(=O)(=O)c1ccc(C)cc1 (stereo not drawn) | . | . | -4.9 | - | .
O=C(c1cccs1)c1cn(Cc2ccccc2Cl)c2ccccc12 | . | . | -6.2 | - | .
CC[C@@H](CO)C1CC2NC3CC4(c5ccccc5N(C)[C@@H]24)C(O)C31 (stereo partly drawn) | . | . | - | . | .
O=C(C1CCN(S(=O)(=O)c2ccccc2)CC1)N1CCC2(CC1)OCCO2 | . | . | - | - | .
O=C(Cn1ncc2c3ccccc3n(Cc3ccc(F)cc3)c2c1=O)N1CCC2(CC1)OCCO2 | - | - | -8 | . | -
COC(=O)C1=C(c2cc3ccccc3o2)C[C@@H]2CC[C@H]1N2C(=O)N1CCOCC1 | . | . | - | . | .
NC1CCCCC1N=Cc1c(O)n(Cc2ccc(F)cc2)c(=O)[nH]c1=O (stereo not drawn) | - | - | - | 2.8 | -
CN1/C(=C\C=C\C2=[N+](C)c3ccc4ccccc4c3C2(C)C)C(C)(C)c2ccccc21 | . | . | -5.9 | - | .
C=C(C)[C@H]1CN[C@H](C(=O)O)[C@H]1CC(=O)O | . | . | - | . | .
CCC(=NCc1ccco1)c1c(O)n(C2CCCCC2)c(=O)[nH]c1=O | - | - | -6.8 | - | -
COC(=O)C1=C(c2cccc(OC)c2OC)C[C@@H]2CC[C@H]1N2C(=O)NCc1cccc2ccccc12 | . | . | - | . | .
O=C1C2CCCN2C(c2cccnc2)N1c1nccs1 (stereo not drawn) | - | - | . | - | -
CCOC(=O)C1(c2ccccc2)CCN(CCC(C#N)(c2ccccc2)c2ccccc2)CC1 | . | . | -7.5 | . | .
CC1CCN(S(=O)(=O)c2ccc(NN=C(C#N)C#N)cc2)CC1 | . | . | -8.4 | - | .
SMILES | Her2 expr inh | M1 agonist | Cav3 T inh | PLAP act | M1 antag
COC(=O)C1=C(c2cc3ccccc3s2)C[C@@H]2CC[C@H]1N2C(=O)NCc1ccccc1 | . | . | - | . | .
CCOC(=O)C(C)(CC)NC(=O)CSP(=S)(OCC)OCC (stereo not drawn) | . | . | - | - | .
CCOC(=O)C(O)(c1ccc(N(CC)S(=O)(=O)c2ccc(C)cc2)cc1)C(F)(F)F (stereo not drawn) | . | . | -6.2 | - | .
CCOC(=O)c1ccc(N2C(=O)CC(N3CCC(C#N)(c4ccccc4)CC3)C2=O)cc1 (stereo not drawn) | - | - | - | - | -
COC(=O)C1=C(c2cc3ccccc3s2)C[C@@H]2CC[C@H]1N2C(=O)NCc1ccc(F)cc1 | . | . | -3.4 | . | .
C[N+]1(C)CCC(OC(=O)C(c2ccccc2)c2ccccc2)CC1 | . | . | -4.4 | . | .
O=P(OCC(F)(F)C(F)F)(N1CCCCC1)N1CCCCC1 | - | - | - | - | -
CC(C)=CCc1c(O)cc2c(c1O)C(=O)CC(c1ccc(O)cc1)O2 (stereo not drawn) | . | . | - | . | .
CC1(C)CC(=O)C(C2(O)C(=O)NC(=O)NC2=O)=C(O)C1 | - | - | - | - | -
